Screening results as filed in PubChem.
Compounds with a hit are over-represented: about 6.5% of the library has one in this group of screens.
HT1080 IDH1KD tx: qHTS for induction of synthetic lethality in tumor cells producing 2HG: qHTS for the HT-1080-IDH1KD cell line; HT-1080 IDH1 knockdown viability, ATP luminescence, 48 h; Potency, µM (top dose mostly 46.1 µM), hits mostly cytotoxic; actives 2% (n = 360,000); AID 686971, 2013
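IDH1KD HT-1080 cells, 750/well, RPMI + 5% FBS; compound pinned after 2 h settling; 48 h, 37 °C; CellTiter-Glo luminescence; % activity normalised to DMSO and no-cell wells; curves fitted, classed by r2 and efficacy.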
HepG2 viability: qHTS for Inhibitors of TGF-b: Cytotox Counterscreen. AID 588856, 2011. Potency, µM (series often up to 46.1 µM), hits mostly cytotoxic. HepG2 CAGA-GFP viability, ATP luminescence, 18 h. actives 0.76% (n = 410,000)
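HepG2 CAGA-GFP cells (1000/well, DMEM with 1% FBS) received compound, then TGF-beta at 500 pg/mL final, and were incubated 18 hours at 37 degrees C. Viability was read by CellTiter-Glo luminescence. Media-only wells were set as complete cell-killing and DMSO as no toxicity.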
HT1080NT lethal: qHTS for induction of synthetic lethality in tumor cells producing 2HG: qHTS for the HT-1080-NT fibrosarcoma cell line. HT-1080-NT fibrosarcoma viability, CellTiter-Glo ATP luminescence, 48 h. AID 686970, 2013. Potency, µM (highest dose often 46.1 µM), actives largely listed as cytotoxic. actives 1.6% (n = 360,000);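 note: NT is the 2HG producing partner of a matched IDH1 knockdown line; nearly all actives have a fitted effect of over 55% in size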
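Luminescent CellTiter-Glo readout after 48 hours of compound exposure at 37 degrees C defined viability of HT-1080-NT cells. Activity was normalized to DMSO wells and cell-free media wells; concentration-response curves were fitted and assigned curve classes.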
TGFb SMAD3 inh: qHTS for Inhibitors of TGF-b | Potency, µM (highest dose often 46.1 µM), usual class: inhibitors | actives 1.2% (n = 410,000) | HepG2 CAGA-GFP TGF-b/SMAD3 reporter, GFP fluorescence, 18 h; TGF-beta stimulated, 500 pg/mL final; note: nearly all actives have a fitted effect of over 65% in size
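TGF-beta reporter screen: HEPG2 CAGA-GFP, 1% FBS, 500 pg/mL TGF-beta final, 18 h; per-cell GFP summed per well; curves fitted and categorized by class.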
IL1B secr inh: qHTS for Inhibitors of Inflammasome Signaling: IL-1-beta AlphaLISA Primary Screen | actives 4.7% (n = 360,000) | activity change, % at 57.5 µM | AID 743279, 2014 | THP-1 LPS/ATP IL-1B secretion, AlphaLISA, 16 h; active compounds read low; in the data active = activity change below about -50%; inconclusive = mostly about -30% to -49%
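THP-1 cells pretreated 1 hr with compounds (up to 57.5 uM final), then stimulated with LPS (250 ng/mL final) plus ATP (1.25 mM final); secreted IL-1B measured by AlphaLISA after 16 hr, decreased signal indicating inhibition.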
Giardia kill: Small Molecules that selectively kill Giardia lamblia: qHTS | Giardia lamblia trophozoite viability | activity change, % at 7.66 µM, hits read low | actives 0.15% (n = 340,000) | AID 540267, 2011; in the data active = activity change below about -80%; inconclusive = between about -30% and that limit;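 note: parasites exposed to compound for two days anaerobically before the ATP read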
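Each well holds 100 Giardia trophozoites and compound. After two days (48 hrs) at 37 deg C in anaerobic conditions, ATP is quantified by luminescence.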
Numbers stand for hits; 0 = inactive; ? = inconclusive; - = no result shown; ! = not confirmed by another sample; [ ] = dose if it differs, or a comment. Unless noted, calls come from the whole dose curve; as a rule, active = well fitted curve in the direction sought with a large enough effect; inconclusive = small, poorly fitted or top-dose-only effect, or another doubt; inactive = no such curve, though single readings can be large; an effect the other way counts as inactive or inconclusive.

SMILES	HT1080 IDH1KD tx	HepG2 viability	HT1080NT lethal	TGFb SMAD3 inh	IL1B secr inh	Giardia kill
O=C(c1ccco1)N(Cc1cccc([N+](=O)[O-])c1)c1ccc(Br)cc1	0	0	0	0	-54	0
CCOC(=O)C1=C(CN2CCN(c3ccccc3F)CC2)NC(=O)NC1c1ccc(Cl)cc1 (configuration not stated)	-	0	-	0	-	-
C=C1CCC[C@]2(C)C[C@H]3OC(=O)C(CNCCN(C)C)[C@H]3CC12 (some centres not stated)	?	0	?	0	0	0
CCCOc1cccc(C(=O)Nc2ccc(CN3CCOCC3)cc2)c1	0	0	0	0	-53.5	0
COc1ccc(OC)c(NC(=O)NNC(=O)c2cc3occc3[nH]2)c1	0	0	0	?	0	0
CCCCCCSc1ccc(-c2nc3ccc(C)cn3c2NCc2ccccc2)cc1OC	?	0	0	?	-53!	0
O=C1CCCC2=C1C(c1cccc(Br)c1)n1nc(-c3ccco3)nc1N2 (configuration not stated)	0	0	0	0	-94	0
COc1ccc(C2c3c(-c4ccccc4O)n[nH]c3C(=O)N2Cc2ccco2)cc1 (configuration not stated)	?	0	?	?	-75	0
Cc1[nH]c2c(ccc3cccnc32)c1C	0	0	0	0	-	0
Cc1cccc(C)c1-n1c(SCC(=O)N2CC(=O)Nc3ccccc32)nc2ccccc2c1=O	0	0	0	0	0	0
COc1ccc(-c2noc(C3CCCN(C(=O)c4ccc(C)cc4)C3)n2)cc1 (configuration not stated)	16µM	0	?	?	-70	?
CC(=O)Nc1cccc(-c2csc(N)n2)c1	0	0	0	0	0	0
CCCN(CC(=O)Nc1ccccc1C)C(=O)CCl	4.11µM	0	8.2µM	5.62µM	-95.3	0
CC(=O)c1cccc(OCC(O)CN2CCN(S(=O)(=O)c3c(F)cccc3F)CC2)c1 (configuration not stated)	0	0	0	0	0	0
CCc1nc(N)c(C#N)c(-c2ccc(O)c(OC)c2)c1C	0	0	0	0	0	0
COc1ccc2c3n([n+]([O-])c2c1)CCN=C3c1cc(Cl)c(N)c(Cl)c1	0	0	0	0	0	-93
Cn1c(-c2ccccc2)cnc1SCC(=O)N1CCCc2ccccc21	0	0	0	0	?	0
O=C1S/C(=C/c2ccc(N3CCOCC3)o2)C(=O)N1Cc1ccc(F)cc1	0	0	0	0	0	0
O=C(Nc1ccc(Cc2ccncc2)cc1)c1ccc(Cl)c([N+](=O)[O-])c1	0[9.24 µM]	0	0	0	-73	0
Cc1cc(C)n(CCCN2CCC(C(=O)Nc3cccc(-c4cccc(F)c4)c3)CC2)n1	0	0	0	?	-65.4	0
COc1cc(/C=C2/SC(=O)NC2=O)ccc1OCc1ccccc1	?	0	23.1µM	?	0	0
CCOc1ccc(S(=O)(=O)NCCc2csc3nc(-c4ccc(F)cc4)nn23)cc1	-	0	-	?	-	-
COC(=O)c1ccc(Cn2cc(C(F)(F)F)cc([N+](=O)[O-])c2=O)cc1	0	0	0	0	0	-95
C#CCOc1ccccc1CNc1ccccc1	0	0	0	0	0	0
C/C(=N\NC(=O)c1ccc([N+](=O)[O-])cc1)c1cc2ccccc2oc1=O	?	0	?	?	0	0
SMILES	HT1080 IDH1KD tx	HepG2 viability	HT1080NT lethal	TGFb SMAD3 inh	IL1B secr inh	Giardia kill
COCCC1CCCCN1C(=O)c1cc(COc2ccc(C)nc2)on1 (configuration not stated)	0	0	21µM	0	?	0
c1ccc(CN2CCC(Nc3nc(-c4cccs4)nc4ccccc34)CC2)cc1	?	0	?	?	-64	0
Cc1ccc2nc(-c3ccccn3)c(Nc3ccc(F)cc3)n2c1	-	0	-	0	-	-
Cc1nn(-c2ccccc2)c(N)c1N=Nc1cccnc1	0	0	0	0	0	0
O=c1ccn(Cc2ccccc2)c2ccccc12	0	0	0	?	0	0
O=[N+]([O-])c1ccccc1-c1cc(-c2cc(Cl)ccc2O)n[nH]1	0	0	0	?	-101	0
COc1cc2[nH]c3c(=O)n4c(nc3c2cc1OC)SCCC4	7.31µM	0	7.31µM	?	-61.3	0
CN(C)CCCN(C(=O)C1COc2ccccc2O1)c1nc2cc3c(cc2s1)OCO3 (configuration not stated)	0	0	0	0	0	?
COc1cc2c(cc1OC)CN(C(=O)c1cc3ccccc3oc1=O)CC2	16µM	0	?	?	0	0
O=S(=O)(c1ccccc1)N(CC1CO1)c1cccc2ccccc12 (configuration not stated)	?	0	0	0	-69	0
COc1ccc(C2=NCCn3nc4cc(OC)ccc4c32)cc1	0	0	0	?	0	0
CC1(C)CC2CC(C)(CN2S(=O)(=O)c2cccc(C(=O)O)c2)C1 (configuration not stated)	0	0	0	0	0	?
COCCNC(=O)C(c1cccs1)N(C(=O)Cn1nnc2ccccc21)c1ccccc1 (configuration not stated)	0	0	0	0	0	0
CCNC(=O)C(=O)N1CCC2(CC1)OCCN2S(=O)(=O)c1ccc(C)cc1	0	0	0	0	0	0
Clc1ccc(CNc2nc3ccccc3c3nc(-c4cccnc4)nn23)cc1	-	0	-	0	-	-
COc1ccc(O)c(/C=N/NC(=O)c2ccc(N3CCCC3=O)cc2)c1	23µM	0	?	0	0	0
COc1ccc(-c2noc(CCC(=O)NCC3CCN(Cc4cccc(C)c4)CC3)n2)cc1	0	0	0	0	-72	0
CCOC(=O)c1c(-c2cccc([N+](=O)[O-])c2)csc1NC(=O)C1CCCCC1	0	0	0	0	0	0
CCNC(=S)N1CCN(c2nc(CC)nc3sc4c(c23)CCCC4)CC1	0	0	0	?	-57	0
CCCCCCSc1ccc(-c2nc3ccc(C)cn3c2NCc2ccccc2)cc1	0	0	0	0	-110!	0
Cc1cc2c(cc(C(=O)OCC(=O)NCc3cccs3)n2C(C)C)o1	?	0	1µM	?	0	0
Cc1ccc(N2C(=O)c3ccccc3C2=O)cc1	0	0	0	?	0	0
O=C(c1ccccc1)N1CCN(C(=O)N2CCOCC2)CC1	0	0	0	0	0	0
COc1cccc(/C=N/NC(=O)C(=O)NCc2ccco2)c1OC	0	0	0	0	0	0
CCN(CC)c1ccc(Nc2nc(Cl)ncc2Br)cc1	0	0	0	0	0	0
CN(C)CCN(C(=O)c1ccc(C(=O)c2ccccc2)cc1)c1nc2cc3c(cc2s1)OCCO3	0	0	0	0	0	0
CCC(=O)OCC(=O)N=c1sccn1Cc1ccccc1Cl	0	0	0	0	0	0
CN(C)CCCN(C(=O)c1ccc(Br)s1)c1nc2cc3c(cc2s1)OCO3	?	0	?	?	-101	0
